Compounds with a hit are over-represented: about 6.9% of the library has one in this group of screens.
HP1b chromo inh – blocks HP1-beta chromodomain binding to methylated histone tails; P83916; AlphaScreen HP1-beta / biotin-H3K9me3 peptide binding; Potency, µM (series often up to 114 µM), inactives show at the top dose activity change, negative = inhibition, most hits filed as inhibitors; actives 0.56% (n = 390,000); note: nearly all actives have a fitted effect of over 70% in size
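Compound inhibition of the preformed complex between 50 nM HP1-beta and 50 nM biotinylated H3K9me3 peptide was read by AlphaScreen. Buffer was PBS pH 7.4 with 0.01% Tween-20. Incubations ran 30 min at room temperature, with 10 ug/mL donor/acceptor beads.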
PLK1 PBD inh – inhibitors of human PLK1 polo-box domain binding. Potency, µM, inactives show max response, negative = inhibition, hits mostly inhibitors. Plk1 PBD binding of FITC phosphopeptide, fluorescence polarization. P53350. AID 720504. actives 2.8% (n = 360,000); note: series mostly up to about 57 µM; % is set by controls: 0 for no effect and ±100 for the full control effect; nearly all actives have a fitted effect of over 65% in size
BAZ2B block – inhibitors of human BAZ2B bromodomain | AlphaScreen BAZ2B-H3K14Ac peptide displacement | Potency, µM (doses to about 114 µM), for the others: at the highest dose activity change, negative = inhibition, actives largely listed as inhibitors | actives 4.4% (n = 360,000); note: % is set by controls: 0 for no effect and ±100 for the full control effect; nearly all actives have a fitted effect of over 60% in size
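BAZ2B (50 nM) with biotin-H3(5-23)K14Ac peptide (50 nM) in PBS pH 7.4, 0.01% Tween-20, preformed 30 min, then compound 30 min at room temperature; top concentration 110uM. AlphaScreen streptavidin donor/nickel chelate acceptor beads (10 ug/mL final), 20 min dark, signal read.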
L3MBTL1 inh – blocks human L3MBTL1; Q9Y468; AlphaScreen L3MBTL1–H3K9me1 peptide binding; Potency, µM (series often up to 57.1 µM), for inactives: top-dose activity, negative = inhibition, hits mostly inhibitors; actives 0.66% (n = 230,000); note: % is set by controls: 0 for no effect and ±100 for the full control effect; nearly all actives have a fitted effect of over 60% in size
Target sequence (Q9Y468 whole entry, looked up): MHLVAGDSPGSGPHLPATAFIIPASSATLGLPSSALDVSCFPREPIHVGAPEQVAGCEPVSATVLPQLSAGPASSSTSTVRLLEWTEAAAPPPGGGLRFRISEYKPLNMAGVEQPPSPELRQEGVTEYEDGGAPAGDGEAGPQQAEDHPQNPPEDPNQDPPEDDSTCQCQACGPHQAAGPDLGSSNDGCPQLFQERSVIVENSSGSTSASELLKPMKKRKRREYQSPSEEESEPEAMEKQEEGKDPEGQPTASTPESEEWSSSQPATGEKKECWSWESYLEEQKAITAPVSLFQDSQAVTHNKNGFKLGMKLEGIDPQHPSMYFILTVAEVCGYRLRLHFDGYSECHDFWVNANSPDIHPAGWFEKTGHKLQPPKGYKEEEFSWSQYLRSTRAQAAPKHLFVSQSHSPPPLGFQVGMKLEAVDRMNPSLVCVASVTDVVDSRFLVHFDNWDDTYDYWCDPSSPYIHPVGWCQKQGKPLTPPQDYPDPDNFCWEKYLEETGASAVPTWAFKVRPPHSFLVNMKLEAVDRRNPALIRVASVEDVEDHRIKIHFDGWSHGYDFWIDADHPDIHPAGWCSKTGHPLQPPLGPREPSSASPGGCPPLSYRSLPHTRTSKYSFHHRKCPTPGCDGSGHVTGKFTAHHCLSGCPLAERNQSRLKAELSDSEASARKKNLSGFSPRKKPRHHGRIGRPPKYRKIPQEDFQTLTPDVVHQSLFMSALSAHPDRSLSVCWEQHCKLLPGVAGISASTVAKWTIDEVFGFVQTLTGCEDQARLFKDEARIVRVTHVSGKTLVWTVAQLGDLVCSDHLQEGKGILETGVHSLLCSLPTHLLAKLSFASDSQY
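Read-out is AlphaScreen signal from streptavidin donor and nickel chelate acceptor beads (10 ug/mL final each) bridging L3MBTL1 (50 nM) and biotinylated K9-monomethylated H3(1-15) peptide (75 nM), after 30 min compound exposure at room temperature.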
JMJD2A Tudor inh – blocks the human JMJD2A Tudor domain | O75164 | AlphaScreen JMJD2A-Tudor / H3K4me3 peptide binding | Potency, µM (series often up to 114 µM), inactives show at the top dose activity change, negative = inhibition, hits mostly inhibitors | actives 4.4% (n = 390,000); note: % is set by controls: 0 for no effect and ±100 for the full control effect; nearly all actives have a fitted effect of over 50% in size
VDR inhibitor – vitamin D3 receptor (human) inhibition; P11473; VDR-SRC2-3 peptide fluorescence polarization, 2 h; actives 0.93% (n = 400,000); Potency, µM, for the others: max response, negative = inhibition, actives largely listed as inhibitors; note: % is set by controls: 0 for no effect and ±100 for the full control effect
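Reagent solutions, kept cold and dark, are dispensed first; compounds are then pinned in at 23 nl, plates briefly spun, and incubated 2 h at ambient temperature. Inhibition of VDR–SRC2-3 peptide binding is read by fluorescence polarization.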
* = called active by the depositor; [ ] = remark or other dose. Calls come from the whole dose curve; as a rule, active = well fitted curve in the direction sought with a large enough effect; inconclusive = small, poorly fitted or top-dose-only effect, or another doubt; inactive = no such curve, though single readings can be large; an effect the other way counts as inactive or inconclusive. Potency is the fitted concentration of half-maximal effect.

For CN1/C(=C/c2cccc[n+]2CCO)Sc2ccccc21 the results were HP1b chromo inh -13%, PLK1 PBD inh 11%, BAZ2B block 56µM*, L3MBTL1 inh 3%, JMJD2A Tudor inh inconclusive and VDR inhibitor -8%.
CC(=O)Nc1nc(C2CC2)cc(-c2ccccc2)c1C#N was read as HP1b chromo inh 40%, PLK1 PBD inh -4%, BAZ2B block -19%, L3MBTL1 inh 4%, JMJD2A Tudor inh 3% and VDR inhibitor -5%.
`Cc1ccc(COc2ccc3oc(-c4ccccc4)c(C(=O)O)c3c2)cc1` gave HP1b chromo inh 21%, BAZ2B block -32%, JMJD2A Tudor inh -30% and VDR inhibitor -2%.
For Cc1nc(CN2CCC(c3ccccc3)CC2)cc(=O)[nH]1 the results were HP1b chromo inh -10%, PLK1 PBD inh 21µM*, BAZ2B block -19%, L3MBTL1 inh 1%, JMJD2A Tudor inh -23%[57.1 µM] and VDR inhibitor inconclusive.
`O=c1c(O)cc(C2Oc3cc(O)cc(O)c3CC2O)cc2c(C3Oc4cc(O)cc(O)c4CC3O)cc(O)c(O)c12` (stereo unspecified) gave VDR inhibitor 3.5µM*.
CC1CCN(CCCOc2ccc(Br)cc2Cl)CC1 was read as HP1b chromo inh inconclusive, PLK1 PBD inh -9%, BAZ2B block 56µM*, L3MBTL1 inh -21%, JMJD2A Tudor inh 4µM* and VDR inhibitor -6%.
`Cc1nc(C)c(C(=O)NNS(=O)(=O)c2ccc3ccccc3c2)s1` gave HP1b chromo inh 17%, PLK1 PBD inh -1%, BAZ2B block -17%, L3MBTL1 inh 7%, JMJD2A Tudor inh 25µM* and VDR inhibitor -5%.
For COc1ccc(NC(=O)CCCOc2cc(=O)n(C)c3ccccc23)c(OC)c1 the results were HP1b chromo inh 51%, BAZ2B block inconclusive, JMJD2A Tudor inh -5% and VDR inhibitor -6%.
Screening CC(C)C[C@@H](CN)NC(=O)c1nc[nH]c1C(=O)N[C@@H](Cc1ccccc1)C(=O)CNC[C@H](C)NC(=O)c1nc[nH]c1C(=O)N[C@@H](C)C(=O)O returned HP1b chromo inh 56%, PLK1 PBD inh inconclusive, JMJD2A Tudor inh 79µM* and VDR inhibitor -10%.
Screening COc1ccccc1CNS(=O)(=O)N(C)C returned HP1b chromo inh -10%, PLK1 PBD inh 21µM*, BAZ2B block -2%, L3MBTL1 inh 2%, JMJD2A Tudor inh 50µM* and VDR inhibitor 7%.
COc1ccc(Nc2nc3ccccc3c(=O)[nH]2)cc1 was read as HP1b chromo inh -4%, PLK1 PBD inh 24µM*, BAZ2B block -26%, JMJD2A Tudor inh -13%[11.4 µM] and VDR inhibitor inconclusive.
Screening O=C1CCCc2nc(N3CCN(c4ccccc4)CC3)ncc21 returned HP1b chromo inh inconclusive, PLK1 PBD inh 30µM*, BAZ2B block 4%, L3MBTL1 inh -2%, JMJD2A Tudor inh -22%[57.1 µM] and VDR inhibitor -4%.
For COc1ccc(/C=C2/C(=N)N3C(=NC2=O)Sc2cc(S(C)(=O)=O)ccc23)cc1OC the results were HP1b chromo inh -1%, PLK1 PBD inh -12%, BAZ2B block -17%, JMJD2A Tudor inh -6% and VDR inhibitor -6%.
`Oc1ccc(NCc2ccccc2OCc2ccc(Cl)cc2)cc1` gave HP1b chromo inh 5%, BAZ2B block -25%, JMJD2A Tudor inh inconclusive and VDR inhibitor inconclusive.
Screening CC(=O)N1CCN(C(=O)COC(=O)c2ccc(S(C)(=O)=O)cc2)CC1 returned HP1b chromo inh 5%, PLK1 PBD inh -8%, L3MBTL1 inh -1%, JMJD2A Tudor inh -10% and VDR inhibitor 7%.
Screening Cc1cc(/C=C2\SC(=S)NC2=O)c(C)[nH]1 returned HP1b chromo inh -23%, PLK1 PBD inh -19%, BAZ2B block 45µM*, L3MBTL1 inh -18%, JMJD2A Tudor inh inconclusive and VDR inhibitor -6%.
For CC1=C(C(=O)OCc2ccccc2)C(c2ccccc2-c2ccccc2)NC(=O)N1CCCCCC(=O)O (stereo unspecified) the results were HP1b chromo inh 5%, PLK1 PBD inh -27%, BAZ2B block 50µM*, L3MBTL1 inh -7%, JMJD2A Tudor inh inconclusive and VDR inhibitor -11%.
CC1CN(C(=O)c2nn(C)cc2[N+](=O)[O-])CC(C)O1 (stereo unspecified) was read as HP1b chromo inh 1%, PLK1 PBD inh 12µM*, BAZ2B block 3%, L3MBTL1 inh 4%, JMJD2A Tudor inh -30%[11.4 µM] and VDR inhibitor -7%.
Cc1cccc(C(=O)NNS(=O)(=O)c2ccc(F)cc2)c1O was read as HP1b chromo inh 26%, PLK1 PBD inh -6%, BAZ2B block -11%, L3MBTL1 inh 2%, JMJD2A Tudor inh 2µM* and VDR inhibitor 2%.
`COCCn1c(SCCN2CCCCC2)nc2ccccc2c1=O` gave HP1b chromo inh inconclusive, PLK1 PBD inh -7%, BAZ2B block inconclusive, L3MBTL1 inh -8%, JMJD2A Tudor inh 2.2µM* and VDR inhibitor -1%.
Cc1oc(-c2ccc(C(=O)N(C)Cc3ccccc3)cc2)nc1CN1CCc2ccccc21 was read as HP1b chromo inh -22%[57 µM], BAZ2B block 25µM*, JMJD2A Tudor inh 28µM* and VDR inhibitor 12%.
Screening CC(=O)Nc1sc2c(c1C(N)=O)CCCC2 returned HP1b chromo inh 48%, PLK1 PBD inh -10%, BAZ2B block -6%, L3MBTL1 inh 4%, JMJD2A Tudor inh -5%[57.1 µM] and VDR inhibitor 4%.
O=C(COC(=O)CSc1cccc2cccc(Cl)c12)Nc1ncc(C(F)(F)F)cc1Cl was read as HP1b chromo inh -5%, PLK1 PBD inh -17%, BAZ2B block 50µM*, L3MBTL1 inh inconclusive, JMJD2A Tudor inh -35% and VDR inhibitor -11%.
Screening CCc1ccc(Nc2nc3ccccc3c(=O)s2)cc1 returned HP1b chromo inh 39%, PLK1 PBD inh -4%, BAZ2B block -2%, L3MBTL1 inh 1%, JMJD2A Tudor inh -1% and VDR inhibitor -13%.
For COc1cccc(CNC(=O)CCc2c(C)nn(-c3ccc(N4CCOCC4)nn3)c2C)c1 the results were HP1b chromo inh 39%, BAZ2B block -32%, JMJD2A Tudor inh 2% and VDR inhibitor 19%.
For COC(CNC(=O)CCc1c(C)nc2c(-c3ccc(F)cc3)c(C)nn2c1C)OC the results were HP1b chromo inh -17%, PLK1 PBD inh 30µM*, BAZ2B block -4%, JMJD2A Tudor inh inconclusive and VDR inhibitor -17%.
For O=C(CN1CCCC1)N1CCCc2ccccc21 the results were HP1b chromo inh inconclusive, PLK1 PBD inh -6%, BAZ2B block 50µM*, L3MBTL1 inh -7%, JMJD2A Tudor inh 3.5µM* and VDR inhibitor 5%.
For CN(C)c1ccc(-c2csc(C(O)c3cccc(Cl)c3)n2)cc1 (stereo unspecified) the results were PLK1 PBD inh -5%.
Cc1ccc(NC(=O)CN2C(=O)COc3ccc(S(=O)(=O)N4CCOCC4)cc32)c(Cl)c1 was read as HP1b chromo inh 60%, BAZ2B block -18%, JMJD2A Tudor inh -4% and VDR inhibitor 7%.
Screening COc1ccc(S(=O)(=O)NCC(c2ccco2)N2CCN(c3ccc(F)cc3)CC2)cc1 (stereo unspecified) returned HP1b chromo inh 18%, BAZ2B block inconclusive, JMJD2A Tudor inh inconclusive and VDR inhibitor 3%.

Bioassay records as filed in PubChem BioAssay.
